Laboratory results as given in ChEMBL document CHEMBL4513146, “CO-ADD screening of Karazin Kharkiv National University (Ukraine) compounds”.
Entries with a potency or affinity are not part of this list.

How the values were obtained:
Klebsiella pneumoniae = conditions: Concentration 32 ug.mL-1;; ASSAY_TEST Inhibition of Bacterial Growth; detection method Absorption (OD600); MEDIA CAMHB; plate type 384well; NBS; CORNING #3640; time 18 hr
Candida albicans = conditions: Concentration 32 ug.mL-1; ASSAY_TEST Inhibition of Fungal Growth; detection method Absorption (OD530)
Cryptococcus neoformans = conditions: Concentration 32 ug.mL-1; ASSAY_TEST Inhibition of Fungal Growth; detection method Resazurin; Absorption (OD600-OD570); plate type 384well; NBS; CORNING #3640

Row | SMILES | Inhibition (Klebsiella pneumoniae) [%] | Inhibition (Candida albicans) [%] | Inhibition (Cryptococcus neoformans) [%]
1 | COc1ccc(NC(=O)Cn2nc3c(Sc4cccc(C)c4)nccn3c2=O)cc1Cl | 5.17 | 12.08 | -20.89
2 | Cc1cc(C)cc(NC(=O)CSc2nnc3c(=O)n(-c4ccc(Br)cc4)ccn23)c1 | 11.44 | 6.21 | -22.2
3 | CSc1cccc(NC(=O)Cn2c(=O)c3nnc(C)n3c3ccccc32)c1 | 4.53 | 4.76 | -2.25
4 | Cc1ccc(-c2ccc3nn(Cc4nc(-c5ccc(Cl)cc5)no4)c(=O)n3n2)cc1 | 0.33 | 7.26 | -7.02
5 | CCc1ccccc1Sc1nccn2c(=O)n(CC(=O)N3CCN(c4ccc(F)cc4)CC3)nc12 | 3.21 | 4.71 | -7.3
6 | COc1ccc(CNC(=O)CSc2nnc3c4cc(-c5ccc(C)cc5)nn4ccn23)cc1OC | 9.92 | -0.42 | -20.85
7 | CCCn1c(=O)c2sccc2n2c(=O)n(CC(=O)c3ccc(OC)c(OC)c3)nc12 | 5.35 | -1.4 | -6.57
8 | COc1ccccc1N1CCN(C(=O)Cn2nc3ccc(-c4ccccc4)nn3c2=O)CC1 | 2.09 | 1.1 | -5.13
9 | CCOc1ccc(C(=O)CSc2nnc3c(=O)n(-c4ccc(F)cc4)ccn23)cc1 | 4.99 | 1.29 | -6.51
10 | COc1ccc(CNC(=O)CCc2nnc3c4cc(-c5ccc(Cl)cc5)nn4ccn23)cc1OC | 10.48 | 1.41 | -19.71
11 | Cc1cccc(C)c1NC(=O)Cn1nc2c3c4c(sc3ncn2c1=O)CCCC4 | 12.26 | 11.56 | -19.68
12 | CCc1ccc(N(Cc2ccc(F)cc2)S(=O)(=O)c2cccn3c(CC)nnc23)cc1 | 6.32 | 33.96 | -7.64
13 | COc1ccccc1NC(=O)Cn1c(=O)c2nnc(C(C)C)n2c2ccccc21 | 6.56 | -0.06 | -9.5
14 | COc1ccc(NC(=O)Cn2nc3c(N4CCOCC4)nccn3c2=O)c(OC)c1 | 20.77 | 0.63 | -16.42
15 | O=C(Cn1nc2c(Oc3ccccc3)nccn2c1=O)Nc1ccccc1F | -3.78 | -2.47 | -4.07
16 | COCCCNC(=O)CSc1nnc2c(=O)n(Cc3ccccc3F)ccn12 | 15.39 | 4.29 | -16.33
17 | CC(C)CCn1c(=O)c2sccc2n2c(=O)n(CC(=O)NC(C)C)nc12 | 5.25 | -0.52 | -18.15
18 | Cc1ccccc1Cn1nc2c(=O)n(-c3cccc(Cl)c3C)ccn2c1=O | 2.06 | 0.54 | -12.78
19 | COc1ccc(CNC(=O)Cn2nc3c(N4CC(C)CC(C)C4)nccn3c2=O)cc1 (centres undefined) | -3.24 | 4.41 | -8.27
20 | Cc1cc(C)cc(Nc2nc(C)cc3nn(CC(=O)NCc4ccco4)c(=O)n23)c1 | 10.95 | 2.86 | -8.71
21 | COc1ccc(N(Cc2cc(F)cc(F)c2)S(=O)(=O)c2ccc3nnc(C)n3c2)cc1 | 10.99 | 0.79 | -7.83
22 | COc1ccc(N(Cc2ccc(C)cc2)S(=O)(=O)c2ccc3nnc(C)n3c2)cc1 | -1.06 | 4.08 | -1.52
23 | CCc1ccc(NC(=O)Cn2nc3n(Cc4cccs4)c(=O)c4sccc4n3c2=O)cc1 | 9.1 | 35.62 | -2.93
24 | Cc1ccc(NC(=O)Cn2nc3c(SCc4ccc(Cl)cc4)nccn3c2=O)c(C)c1 | 13.7 | 0.54 | -21.97
25 | Cc1ccc(Sc2nccn3c(=O)n(CC(=O)Nc4cccc(Br)c4)nc23)c(C)c1 | 7.97 | 8.72 | -18.33
26 | COC(=O)c1ccc(NC(=O)CSc2nc3ccccc3n3c(C(C)C)nnc23)cc1 | 12.96 | 4.43 | -21.14
27 | COc1cc(OC)c(NC(=O)Cn2nc3c4c5c(sc4ncn3c2=O)CC(C)CC5)cc1Cl (centres undefined) | 11.66 | 3.55 | -23.25
28 | CC(C)c1ccc(NC(=O)CSc2nnc3c(=O)n(-c4ccccc4)ccn23)cc1 | 7.22 | -0.59 | -12.85
